About 840 (0.24%) of roughly 350,000 compounds were called active. The full list was thinned out, with actives kept by preference. A number with no mark means an inactive call. Cut-off read from the data, not from the text of the source: active = inhibition above about 10%; inactive = the rest.

Sequence of Toxin B (Clostridioides difficile) (P18177 whole entry, looked up): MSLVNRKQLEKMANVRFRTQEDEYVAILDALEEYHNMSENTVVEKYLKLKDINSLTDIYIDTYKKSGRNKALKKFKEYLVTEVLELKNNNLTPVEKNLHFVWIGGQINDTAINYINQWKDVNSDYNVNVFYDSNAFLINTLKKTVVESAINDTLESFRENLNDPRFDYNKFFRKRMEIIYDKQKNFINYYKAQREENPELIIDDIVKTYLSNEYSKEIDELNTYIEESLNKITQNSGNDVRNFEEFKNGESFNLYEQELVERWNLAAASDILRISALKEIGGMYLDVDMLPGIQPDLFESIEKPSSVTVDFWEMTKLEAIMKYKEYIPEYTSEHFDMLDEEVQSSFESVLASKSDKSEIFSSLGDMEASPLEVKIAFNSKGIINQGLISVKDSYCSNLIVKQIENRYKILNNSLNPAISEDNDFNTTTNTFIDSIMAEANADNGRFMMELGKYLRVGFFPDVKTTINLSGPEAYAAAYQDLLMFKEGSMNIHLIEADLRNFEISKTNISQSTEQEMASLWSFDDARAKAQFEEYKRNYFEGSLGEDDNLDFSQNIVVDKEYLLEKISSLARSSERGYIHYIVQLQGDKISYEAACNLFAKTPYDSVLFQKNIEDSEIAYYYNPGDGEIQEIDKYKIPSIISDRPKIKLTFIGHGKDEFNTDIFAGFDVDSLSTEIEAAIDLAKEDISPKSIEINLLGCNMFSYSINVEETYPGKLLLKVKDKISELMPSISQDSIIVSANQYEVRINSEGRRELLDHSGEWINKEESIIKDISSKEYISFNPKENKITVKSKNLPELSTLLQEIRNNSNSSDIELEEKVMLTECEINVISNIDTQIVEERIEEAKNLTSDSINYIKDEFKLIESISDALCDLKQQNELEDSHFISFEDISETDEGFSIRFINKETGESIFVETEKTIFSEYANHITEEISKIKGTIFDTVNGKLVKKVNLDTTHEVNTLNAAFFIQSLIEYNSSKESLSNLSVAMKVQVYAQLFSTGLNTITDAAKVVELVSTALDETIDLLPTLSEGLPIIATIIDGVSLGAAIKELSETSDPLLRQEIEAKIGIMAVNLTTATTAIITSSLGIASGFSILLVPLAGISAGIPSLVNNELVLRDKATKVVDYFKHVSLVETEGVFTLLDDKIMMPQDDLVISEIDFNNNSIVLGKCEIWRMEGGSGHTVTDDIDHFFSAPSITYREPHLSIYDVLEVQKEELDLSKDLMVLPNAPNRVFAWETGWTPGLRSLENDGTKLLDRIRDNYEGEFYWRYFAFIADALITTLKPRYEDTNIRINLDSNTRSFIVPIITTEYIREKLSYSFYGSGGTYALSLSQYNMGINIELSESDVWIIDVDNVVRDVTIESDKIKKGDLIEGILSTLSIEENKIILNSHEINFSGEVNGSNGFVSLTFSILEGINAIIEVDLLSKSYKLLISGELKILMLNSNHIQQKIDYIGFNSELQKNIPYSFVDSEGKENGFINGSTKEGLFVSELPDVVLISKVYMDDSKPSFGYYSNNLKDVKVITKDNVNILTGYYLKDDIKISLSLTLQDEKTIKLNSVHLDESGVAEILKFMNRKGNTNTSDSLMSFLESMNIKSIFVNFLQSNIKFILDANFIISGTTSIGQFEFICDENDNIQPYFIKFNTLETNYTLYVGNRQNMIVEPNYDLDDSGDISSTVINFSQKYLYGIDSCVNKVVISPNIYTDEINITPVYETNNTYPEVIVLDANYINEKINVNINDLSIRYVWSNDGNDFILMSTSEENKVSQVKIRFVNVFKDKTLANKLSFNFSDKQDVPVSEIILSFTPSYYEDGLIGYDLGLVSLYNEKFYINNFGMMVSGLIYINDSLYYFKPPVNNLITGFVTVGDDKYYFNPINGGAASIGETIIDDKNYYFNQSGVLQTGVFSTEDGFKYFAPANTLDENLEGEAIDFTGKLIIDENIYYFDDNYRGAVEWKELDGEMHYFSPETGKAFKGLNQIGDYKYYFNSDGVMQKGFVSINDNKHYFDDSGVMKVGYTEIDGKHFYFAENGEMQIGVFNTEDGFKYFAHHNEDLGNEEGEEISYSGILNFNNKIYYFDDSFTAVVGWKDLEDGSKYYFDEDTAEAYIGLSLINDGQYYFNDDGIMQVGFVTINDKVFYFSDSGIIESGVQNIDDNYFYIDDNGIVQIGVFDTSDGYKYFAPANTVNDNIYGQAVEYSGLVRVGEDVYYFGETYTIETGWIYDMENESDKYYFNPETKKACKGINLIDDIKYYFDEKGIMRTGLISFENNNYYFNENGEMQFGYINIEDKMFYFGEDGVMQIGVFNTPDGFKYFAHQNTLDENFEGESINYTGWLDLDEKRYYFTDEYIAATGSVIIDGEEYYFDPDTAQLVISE

This assay concerns the target Toxin B (Clostridioides difficile) (UniProt P18177). The assay is described as follows: TcdB glycohydrolase inhibitors, primary screen, biochemical, single point, plate reader (AID 652162). The note with it: TcdB glycohydrolase enzymatic assay, at 9.99 µM, stronger effect = higher value.
By inhibition is commonly meant the change of the read-out against control, counted positive when it falls. As to `C[C@@H]1CN([C@H](C)CO)C(=O)c2cc(C3=CCCC3)cnc2O[C@H]1CN(C)C`, the inhibition is 0.146%. The same measure for `COc1cccc2cc(/C(C)=N/NC(=O)c3ccco3)oc12`: 14% (active); for `CCC(=O)N(C)C[C@H]1Oc2cc(/C=C/c3ccccc3)ccc2S(=O)(=O)N([C@H](C)CO)C[C@H]1C`: 0.008%. The result for `Cc1ccc(C)c(OCC(=O)NNC(=O)C2CCC2)c1` reads 1.49%.

Consider `O=C(N/C(=C\c1ccc(F)cc1)C(=O)N1CCCCCC1)c1ccccc1`, for which the inhibition is 1.06%.

Take `CCC(=O)N(C)C[C@H]1Oc2cc(C#CC3CC3)ccc2S(=O)(=O)N([C@H](C)CO)C[C@H]1C`: the inhibition was -0.263%. The same measure for `CNC[C@H]1Oc2cc(-c3ccc(C(=O)N(C)C)cc3)ccc2S(=O)(=O)N([C@@H](C)CO)C[C@@H]1C`: -0.097%; for `COc1ccc(S(=O)(=O)Nc2ccc3c(c2)C(=O)N([C@@H](C)CO)C[C@@H](C)[C@H](CN(C)S(=O)(=O)c2cccs2)O3)cc1`: 0.284%; for `Nc1nnn(CC(=O)N/N=C/c2ccc(O)cc2)n1`: 13.2% (active). `COc1ccc(Cl)cc1-n1c(=S)sc2c(=O)n(-c3ccc(F)cc3)c(SCC(=O)O)nc21`: the inhibition was 20.5% (active). `O=C(OCC(=O)N1CCOCC1)c1ccc(N2CCOCC2)c([N+](=O)[O-])c1`: the inhibition was 0.627%.

Turning to `Cn1cnc(CCNC(=O)C[C@H]2CC[C@@H]3[C@H](COC[C@H](O)CN3C(=O)C3CC3)O2)c1`, the inhibition is -0.073%. Consider `O=C(Nc1cnccn1)c1cccnc1`, for which the inhibition was 1.15%.

Take `O=C(CC(=O)c1cccnc1)c1ccccc1`: the inhibition was 0.622%. Take `N#C[C@H]1N[C@H](CO)[C@H]1c1ccc(-c2cccc(F)c2)cc1`: the inhibition is -1.58%. The same measure for `COCCNC(=O)[C@@H]1[C@@H](CO)[C@@H]2Cn3c(ccc(-c4ccccc4F)c3=O)[C@@H]2N1C(=O)C1CC1`: -1.01%.

Turning to `Cc1cccc(S(=O)(=O)N2CCCCN3[C@@H](CO)[C@H](c4ccc(-c5cccnc5)cc4)[C@@H]3C2)c1`, the inhibition was 0.453%.

Consider `CC(=O)N(C)C[C@@H]1Oc2cc(-c3cncnc3)ccc2S(=O)(=O)N([C@@H](C)CO)C[C@H]1C`, for which the inhibition was -0.296%. Regarding `C[C@@H]1CCCCO[C@H](CN(C)C(=O)Nc2cccc3ccccc23)[C@H](C)CN([C@@H](C)CO)C(=O)c2cc(NC(=O)CCCN(C)C)ccc2O1`, the inhibition was -0.333%.

As to `COCC#Cc1cnc2c(c1)C(=O)N([C@@H](C)CO)C[C@@H](C)[C@@H](CN(C)S(=O)(=O)c1cccc(OC)c1)O2`, the inhibition was 0.452%. `O=C(c1cccc(F)c1)N1CC[C@@H]2[C@H](CO)Nc3ccc(-c4ccccc4)cc3[C@@H]21`: the inhibition is -1.25%. As to `Cc1nnc(Sc2nc3c(c(=O)[nH]c(=O)n3C)n2Cc2ccccc2)s1`, the inhibition is -0.878%. The result for `CO[C@H]1O[C@H](CO)[C@@H](OC(=O)Nc2ccc(C(F)(F)F)cc2)[C@H](OC(=O)Nc2ccc3c(c2)OCO3)[C@H]1OC(=O)Nc1ccc2c(c1)OCO2` reads 0.426%; that for `O=C(N/C(=C\c1ccc(O)cc1)C(=O)N1CCCCC1)c1ccccc1`, 14.3% (active). The same measure for `COCC(=O)Nc1ccc2c(c1)OC[C@H](C)N(C(=O)c1ccccc1F)C[C@H](C)[C@H](OC)CN(C)C2=O`: 0.041%; for `CC(C)NC(=O)N1[C@H](CO)[C@H](c2ccccc2)C12CN(C(=O)Cc1ccccc1)C2`: -9.73%.

As to `COc1ccccc1-c1cnc2c(c1)C(=O)N([C@H](C)CO)C[C@H](C)[C@H](CN(C)C(=O)CN(C)C)O2`, the inhibition is 0.748%. The same measure for `O=C(NNC(=O)c1csc(-c2cccnc2)n1)Nc1ccc(Cl)cc1`: 0.087%. For `O=C(C[C@H]1CC[C@H]2[C@@H](COC[C@H](O)CN2C(=O)c2ccccc2F)O1)NCc1ccccc1`, the inhibition is 0.135%. The same measure for `C[C@H]1CN([C@@H](C)CO)S(=O)(=O)c2ccc(-c3ccccc3F)cc2O[C@H]1CN(C)C(=O)C1CC1`: -0.346%; for `CNC[C@H]1OCCCC[C@@H](C)Oc2ccc(NS(C)(=O)=O)cc2C(=O)N([C@@H](C)CO)C[C@H]1C`: 0.355%; for `C[C@H](CO)N1C[C@H](C)[C@H](CN(C)Cc2ccc3c(c2)OCO3)OCCCC[C@H](C)Oc2ccc(NC(=O)c3ccccc3)cc2C1=O`: -0.045%. The result for `O=C(C[n+]1ccccc1)N/N=C/c1ccc(O)cc1` reads 11.1% (active); that for `CCOC(=O)c1ccc(NC(=S)N2CCCC2)cc1`, 1.01%. Consider `CCOc1ccc(C(CC(=O)O)NC(=O)C23CC4CC(CC(C4)C2)C3)cc1OC` (stereo unspecified), for which the inhibition was 12.9% (active). Consider `CNC[C@H]1OCCCC[C@H](C)Oc2ccc(NS(=O)(=O)c3ccc(Cl)cc3)cc2C(=O)N([C@@H](C)CO)C[C@@H]1C`, for which the inhibition is 0.862%. For the molecule `COCC(=O)Nc1ccc2c(c1)[C@H]1C[C@H](CC(=O)NCc3ccc(OC)cc3)O[C@@H](CO)[C@H]1O2`, the inhibition is 1.91%. As for `C[C@H]1CN([C@@H](C)CO)C(=O)c2cc(NS(=O)(=O)c3ccc(F)cc3)ccc2O[C@H]1CN(C)CC1CC1`, the inhibition is -1.14%. The result for `CO[C@H]1CN(C)C(=O)c2cc(NC(=O)c3cc(C)on3)ccc2OC[C@@H](C)N(C(C)=O)C[C@H]1C` reads -0.186%; that for `C[C@H]1CN([C@@H](C)CO)C(=O)Cc2cc(NC(=O)Cn3cnnn3)ccc2O[C@H]1CN(C)CC1CC1`, 0.02%. Take `C[C@H](CO)N1C[C@H](C)[C@H](CN(C)Cc2ccc3c(c2)OCO3)Oc2c(NC(=O)NC3CCCCC3)cccc2C1=O`: the inhibition was -1.25%. The result for `COc1cc(/C=C2\C(=N)N3N=C(CC(=O)N4CCOCC4)SC3=NC2=O)cc(OC)c1OC` reads 0.211%; that for `O=C(C[C@H]1C[C@H]2c3cc(NC(=O)c4ccc5c(c4)OCO5)ccc3O[C@H]2[C@@H](CO)O1)NCc1cccc(F)c1`, 15.2% (active); that for `O=C(C[C@@H]1C[C@@H]2c3cc(NC(=O)Nc4ccc(F)cc4)ccc3O[C@@H]2[C@H](CO)O1)NCC(F)(F)F`, 0.33%. The result for `Oc1ccc(-c2[nH]ncc2-c2nc3ccccc3s2)c(O)c1` reads -1.73%; that for `CCC(CC)C(=O)N1CC(=O)Nc2ccc(Br)cc2C1c1ccccc1` (stereo unspecified), 3.15%.

(Values after PubChem BioAssay AID652162 (Broad Institute, 2013).)
